# Bioassay records as filed in PubChem BioAssay.
# IL1B secr inh: inhibitors of inflammasome signaling (IL-1 beta secretion); THP-1 LPS/ATP IL-1B secretion, AlphaLISA, 16 h; stronger effect = lower value; activity change, % at 57.5 µM; hit rate 4.7% among 360,000; in the data active = activity change below about -50%; inconclusive = mostly about -30% to -49%
#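 THP-1 cells pretreated 1 hr with compounds (up to 57.5 uM final), then stimulated with LPS (250 ng/mL final) plus ATP (1.25 mM final); secreted IL-1B measured by AlphaLISA after 16 hr, decreased signal indicating inhibition.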
# RORgamma inh: ROR gamma (mouse) transcription inhibition; P51450; Drosophila S2 Gal4-RORgamma UAS-luciferase reporter, 20 h; Potency, µM (highest dose often 53.6 µM), actives largely listed as inhibitors; hit rate 5.4% among 310,000; also: nearly all actives have a fitted effect of over 60% in size
# Target sequence (P51450 whole entry, looked up, the tested form may be a part): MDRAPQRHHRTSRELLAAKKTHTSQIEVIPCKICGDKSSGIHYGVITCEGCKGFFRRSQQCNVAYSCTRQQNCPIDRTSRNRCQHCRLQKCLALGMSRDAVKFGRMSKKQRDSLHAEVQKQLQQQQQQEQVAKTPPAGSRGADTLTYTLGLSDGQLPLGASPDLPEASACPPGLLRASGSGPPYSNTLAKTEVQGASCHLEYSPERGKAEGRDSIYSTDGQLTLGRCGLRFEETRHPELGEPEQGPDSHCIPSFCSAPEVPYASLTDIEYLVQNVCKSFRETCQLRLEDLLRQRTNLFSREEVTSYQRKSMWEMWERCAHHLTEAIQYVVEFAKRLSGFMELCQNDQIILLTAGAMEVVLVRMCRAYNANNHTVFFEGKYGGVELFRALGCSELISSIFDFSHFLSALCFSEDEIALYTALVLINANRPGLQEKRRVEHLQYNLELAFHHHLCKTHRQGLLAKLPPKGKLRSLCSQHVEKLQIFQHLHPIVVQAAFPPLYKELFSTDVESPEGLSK
#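 Stably transfected Drosophila Schneider cells are the test system, with ROR gamma fused to Gal4 and luciferase under UAS control; luminescence is read after 20 hr of 700 uM copper sulfate induction at ambient temperature.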
# Gal4-VP16 FLuc: inhibits Gal4-VP16 luciferase reporter, ROR gamma counter-screen; Drosophila S2 Gal4-VP16 UAS-luciferase, luminescence, 20 h; Potency, µM (highest dose often 53.6 µM), most hits filed as inhibitors; hit rate 3.5% among 310,000;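 also: Gal4-VP16 expression switched on by copper sulfate through the metallothionein promoter; nearly all actives have a fitted effect of over 50% in size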
# MCF10A rerep: DNA re-replication induction in MCF 10a cells | hit rate 2.9% among 350,000 | AID 624296 | MCF 10A DNA re-replication, Hoechst nuclear intensity, 48 h | Potency, µM (top dose mostly 46.1 µM), most hits filed as activators; also: nearly all actives have a fitted effect of over 50% in size
# SW480 rereplic: induces DNA re-replication in SW480 colon adenocarcinoma cells. SW480 DNA re-replication, Hoechst DNA content imaging, 48 h. Potency, µM (highest dose often 46.1 µM), actives largely listed as activators. hit rate 1.8% among 340,000; also: nearly all actives have a fitted effect of over 55% in size
#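 250 cells/well; 23 nL cpd via pin tool; 48 hr, 37 C, 5% CO2; Hoechst 40 min; imager read of total nuclear intensity, ex 405/em 500-530 nm.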
# Numbers stand for hits; i = inactive; ? = inconclusive; nt = no result shown; [ ] = another dose, or the depositor's remark. This is a sample that favours compounds with a hit; in the whole collection about 11% have one here. Unless noted, calls follow the shape of the dose curve; as a rule, active = well fitted curve in the direction sought with a large enough effect; inconclusive = small, poorly fitted or top-dose-only effect, or another doubt; inactive = no such curve, though single readings can be large; an effect the other way counts as inactive or inconclusive.
SMILES,IL1B secr inh,RORgamma inh,Gal4-VP16 FLuc,MCF10A rerep,SW480 rereplic
C=CCC1S/C(=N/N=C/c2cccs2)NC1=O (centres undefined),i,2µM,5.6µM,i,i
CCS(=O)(=O)Nc1ccc(C2=NN(C(=O)c3ccco3)C(c3cccc(F)c3)C2)cc1 (centres undefined),i,i,i,i,i
CN(Cc1ccccc1)S(=O)(=O)c1nnc(NC(=O)c2ccccc2)s1,i,i,i,i,i
COc1ccc(S(=O)(=O)Nc2cc(Sc3ncn[nH]3)c(O)c3ccccc23)cc1,nt,5.01µM,7.08µM,nt,nt
c1ccc(CSc2nnc(-c3cccs3)n2Cc2ccco2)cc1,-66.6,i,i,i,i
CCN(C(N)=S)c1ccccc1,i,11.2µM,i,i,i
COC(=O)CNC(=O)[C@@]1(C)C=C[C@@H](Cc2ccccc2)N1C(=O)OC,nt,i,i,nt,nt
CCCCC(CC)C(=O)Nc1ncc([N+](=O)[O-])s1 (centres undefined),-79,i,i,?,i
Cc1cc(C(=O)Nc2nc(-c3ccccn3)cs2)ccc1[N+](=O)[O-],i,1.1µM,2.8µM,?,?
O=C(N/N=C/c1cnc(N2CCCCC2)s1)c1ccc(C(F)(F)F)cc1,i,2µM,3.5µM,i,?
CCNc1nc(NCc2ccccc2)nc(SCC(N)=O)n1,i,i,i[10 µM],i,?
CC(Sc1ccc(S(=O)(=O)N2CCCCC2)cn1)C(N)=O (centres undefined),i,nt,nt,nt,nt
S=C(NN=Cc1ccc2c(c1)OCO2)NN=Cc1ccc2c(c1)OCO2,i,nt,nt,i,?
O=c1cc(-c2cccc(F)c2)[nH]c2ccc(Cl)cc12,nt,?,i,nt,nt
CC(=O)OC[C@@H]1O[C@@H](O/N=C2/C[C@@H](O)[C@@H](O)[C@@H]3[C@@H]4C(=O)N(Cc5ccccc5)C(=O)[C@H]4CC[C@@H]23)[C@H](OC(C)=O)[C@H](OC(C)=O)[C@@H]1OC(C)=O,nt,i[10 µM],i[10 µM],nt,nt
Cc1ccc(NC(=O)CCCn2c(=O)[nH]c3ccsc3c2=O)cc1,i,i,i,i,i
O=P(O)(O)OC[C@H]1O[C@](O)(COP(=O)(O)O)[C@@H](O)[C@@H]1O,nt,i,i,i,i
CCOc1ccc(C2=Nn3c(nnc3-c3ccccc3OC)SC2)cc1,i,i,i,?,0.26µM
COCCCNc1nc2c(-c3ccc(Cl)cc3)nnn2c2ccccc12,i,i,i,?,i
COc1ccc(-c2cc(N)n(S(=O)(=O)c3c(F)c(F)c(F)c(F)c3F)n2)cc1OC,-87,?,7.1µM,?,?
COc1cc(-c2c(CCO)sc3ccccc23)cc(OC)c1OC,i,nt,nt,nt,nt
O=C(NC(=S)Nc1ccccn1)c1ccco1,i,13µM,?,i,nt
COc1ccc(-c2nc(NCCN(C)C)nc3ccsc23)c(C)c1,-53.2,nt,nt,nt,nt
O=C(CSc1nnc(-c2ccco2)c(-c2ccco2)n1)Nc1ccccc1,-58,i,i,i,i
CS(=O)(=O)Nc1c(O)ccc2c1CCC[C@H]2C1=NCCN1,nt,i,i,nt,nt
SMILES,IL1B secr inh,RORgamma inh,Gal4-VP16 FLuc,MCF10A rerep,SW480 rereplic
CCOC(=O)c1[nH]c(C)c(C(=O)OCC(=O)N2CCc3ccccc32)c1C,i,i,i,23µM,i
CN1CCN(c2nnc(-c3ccccc3)c(-c3ccccc3)n2)CC1,nt,i,i,i,i
CC(CCl)n1c(=O)c2ccccc2n1C(=O)c1ccccc1 (centres undefined),i,nt,nt,nt,nt
Cc1ccc(NC(=S)NCCc2ccc(F)cc2)c(C)c1,i,4.5µM,5µM,i,i
O=C(Nc1nnc(C2CC2)o1)c1ccc(S(=O)(=O)N2CCc3ccccc3C2)cc1,i,0.708µM,1.78µM,i,i
O=S(=O)(Nc1ccc(N=Nc2ccccc2)cc1)c1ccccc1,-88,i,?,?,i
COC1/C=C/OC2(C)Oc3c(C)c(O)c4c(O)c(c(/C=N/N5CCN(C)CC5)c(O)c4c3C2=O)NC(=O)/C(C)=C/C=C/C(C)C(O)C(C)C(O)C(C)C(OC(C)=O)C1C (centres undefined),nt,i,i,nt,nt
O=Cc1c(SCCO)nc2ccccn2c1=O,i,i,i,i,i
Cc1cccc(C)c1OCC(=O)Nc1ccc2c(c1)OCCO2,i,i,2.24µM,14.6µM,i
CC1(C)CC(=O)CC2(C1)NCC(c1ccccc1)c1c2[nH]c2ccccc12 (centres undefined),-69,i,i,i,i
O=C(NNC(=S)Nc1ccc(Cl)cc1Cl)c1ccc(N2CCOCC2)c([N+](=O)[O-])c1,i,11µM,?,i,i
CC(C)C[C@H]1CN(CCCC[C@H]2CNC(=O)C(=O)N2CCc2ccc(O)cc2)C(=O)C(=O)N1CCc1ccc(O)cc1,i,nt,nt,nt,nt
CCN(CC)c1ccc(NC(=S)NC(=O)c2cccs2)cc1,i,3.16µM,5.01µM,?,i
Cc1ccccc1-n1c(-c2ccoc2C)n[nH]c1=S,i,10µM,?,i,i
O=C(Nc1ccc2c(c1)oc1ccc(S(=O)(=O)N3CCCC3)cc12)C1CC1,-57,i,i,i,i
CCN1C(=O)[C@H]2[C@@H](c3ccc(C(F)(F)F)cc3)N[C@]3(CCCN(Cc4ccc(OC)cc4)C3=O)[C@H]2C1=O,i,nt,nt,nt,nt
CC(=O)c1ccc(N2CCN(S(=O)(=O)c3ccc4c(c3)CC(C)N4C(=O)C3CC3)CC2)cc1 (centres undefined),i,i,11.2µM,i,?
O=C(N/N=C/C=C\c1ccco1)c1cccs1,?,?,?,?,i
CCN(CC)C(=O)CSc1nc2cc(OC)c(OC)cc2c(=O)n1Cc1ccc(Cl)cc1,-53.4,i,i,?,i
O=[N+]([O-])c1cccc(/C([O-])=C(/C(=S)Nc2cccc3ccccc23)[n+]2ccccc2)c1,i,10µM,?,i,i
CCCc1nc([N+](=O)[O-])c(S(=O)(=O)c2ccccc2)n1CC(C)C,-100,?,?,?,?
O=C(NCC1CCCCC1)c1cccc(-c2ccc(O)cc2)c1,-52.7,?,?,i,?
N#Cc1ccc(CSc2ccc(S(=O)(=O)N3CCCC3)cn2)cc1,i,nt,nt,i,?
COc1ccc(S(=O)(=O)N(C)C[C@H]2Oc3c(NC(=O)C4CCCCC4)cccc3C(=O)N([C@H](C)CO)C[C@@H]2C)cc1,i,nt,nt,i,i
NC(=O)c1ccsc1NC(=O)c1nc(-c2ccccc2)n(-c2ccccc2)n1,-51.7,i,i,?,i
SMILES,IL1B secr inh,RORgamma inh,Gal4-VP16 FLuc,MCF10A rerep,SW480 rereplic
C/C(=N/NC(=O)c1nnn(-c2nonc2N)c1COc1ccccc1)c1ccccc1Cl,i,22µM,?,i,?
Cc1nn2c(N)c(-c3ccccc3)cnc2c1-c1ccc(Cl)cc1,-68.8,i,?,i,i
CCn1c(=O)c(C(=O)NCc2ccccn2)c(O)c2ccccc21,i,3.16µM,7.08µM,?,?
CCCOc1c(Br)cc(C2C3=C(CCCC3=O)N(C)C3=C2C(=O)CCC3)cc1OC,i,i,i,i,?
N[C@]1(C(=O)O)CCc2cc(P(=O)(O)O)ccc21,nt,i,i,nt,nt
Cc1ccc(SCC(=O)NC(=O)Nc2ccc3c(c2)OCCO3)c(C)c1,i,i,i,i,i
C/C=C/c1ccc(OCC(=O)O)c(OC)c1,i,i,i,i,i
c1ccc2c(c1)ccc1ccccc12,i,i,i,i,i
CC1CC(OC(=O)C(O)c2ccccc2)CC(C)(C)C1 (centres undefined),nt,i,i,i,i
Cc1ccc(S(=O)(=O)N(C)C)cc1NC(=O)CSc1ncc(C(F)(F)F)cc1Cl,?,?,i,i,i
CC1=CC2=NC(=O)/C(=C\c3cccn3CCOc3cc(C)cc(C)c3)C(=N)N2O1,-56,?,?,?,i
